From PubChem BioAssay (NCATS)
Several values for one entry are separate records, joined by “and”; a condition that tells them apart may be missing. Identical values can stand only once. Records with an inconclusive call do not appear. Unmarked numbers belong to inactive results. Activity calls are given as the source filed them. Calls come from the whole dose curve; as a rule, active = well fitted cell-killing curve with a large enough effect; inconclusive = small, poorly fitted or top-dose-only effect, or effect the other way; inactive = no such curve, though single readings can be large or run the other way.

Test: Cell Viability - LYMP2-005 (AID 967)
Details: LYMP2-005 lymphoblastoid cell viability; series mostly up to 92.2 µM; activity change, negative = viability loss: at the top concentration
Text: NIH Chemical Genomics Center [NCGC]
NIH Molecular Libraries Screening Centers Network [MLSCN]
National Institutes of Environmental Health Sciences [NIEHS]
National Toxicology Program [NTP]
We have developed a 1536-well cell-based assay for quantitative high throughput screening (qHTS) against a number of cell lines to determine in vitro cytotoxicity of small molecules. This particular assay uses a human lymphoblastoid cell line (LYMP2-005) purchased from Coriell Institute for Medical Research.
NCGC Assay Protocol Summary:
The CellTiter-Glo luminescent cell viability assay (Promega) is a homogeneous method to measure the number of viable cells in culture. The end point readout of this assay is based on quantitation of intracellular ATP, an indicator of metabolic activity, using the luciferase reaction. Luciferase catalyzes the oxidation of beetle Luciferin to oxyluciferin and light in the presence of ATP. The luminescent signal is proportional to amount of ATP present.
Using the CellTiter-Glo luminescent cell viability assay, the amount of cellular ATP was measured in the lymphoblastoid cell line with complete culture medium following compound treatment for 24 hours. The assay was performed in opaque white Kalypsys 1536-well plates. In the screen, tetraoctylammonium bromide was used as positive control. Library compounds were measured for their ability to cause acute toxicity in the cell line, as reflected by a decrease in intracellular ATP levels, in a concentration-dependent manner. […] AC50 values were determined from concentration-response data modeled with the standard Hill equation.
qHTS protocol for CellTiter Glo lymphoblastoid cellular assay
[Step] [Parameter] [Value] [Description]
1. Reagent; 5 uL; 2500 lymphoblastoid cells/well
2. Time; 5 hr; 37 C incubation
4. Controls; 23 nL; Tetraoctylammonium bromide 6.4pM to 92 uM
5. Time; 24 hr; 37 C incubation
6. Reagent; 5 uL; CellTiter Glo reagent
7. Time; 30 min; Room Temperature
8. Detection; Luminescence; Viewlux plate reader
Keywords: cell viability, cytotoxicity, lymphoblastoid cell line, luminescence, NTPHTS, NTPHTS_NCGC, NIEHS, DSSTox, MLSMR, MLSCN, NIH Roadmap, qHTS, NCGC
Potency is the fitted concentration of half-maximal effect.

With `CCCCCCCCOC(=O)c1ccccc1C(=O)OCCCCCCCC` as the compound, how does the “activity change, negative = viability loss” value read?
The value was 16.3%.

For `O=C(O)C(Cl)(Cl)Cl`, which Potency is on record?
The Potency was “inactive”.

With `COC1=CC(=O)O[C@@H](/C=C/c2ccccc2)C1` as the compound, how does the “activity change, negative = viability loss” value read?
The value was -3.44%.

For `Clc1ccccc1Cl`, which “activity change, negative = viability loss” value is on record?
The value was 5.93%.

Which Potency does the source give for `O=C1C2CC=CCC2C(=O)N1SC(Cl)(Cl)Cl` (stereo unspecified) here?
Its Potency is 12.6 µM (active).

For `[O]=[Cr](=[O])([OH])[O][Cr](=[O])(=[O])[OH]`, which Potency is on record?
Its Potency is 10 µM (active) and 15.8 µM (active).

With `CCOC(=O)c1ccccc1C(=O)OCC` as the compound, how does the Potency read?
The Potency was “inactive”.

With `Oc1cc(Cl)c(Cl)cc1Cl` as the compound, how does the “activity change, negative = viability loss” value read?
Its value is 20.2%.

Which “activity change, negative = viability loss” value does the source give for `NNC(N)=O` here?
The value was -2.21%.

Which “activity change, negative = viability loss” value does the source give for `C=CCN=C=S` here?
Its value is 10%.

With `S=C=S` as the compound, how does the “activity change, negative = viability loss” value read?
The value was -29.5%.

With `O=[N+]([O-])c1ccc(F)c([N+](=O)[O-])c1` as the compound, how does the “activity change, negative = viability loss” value read?
Its value is 2.29%.

Which “activity change, negative = viability loss” value does the source give for `O=Cc1ccco1` here?
The value was 3.33%.

With `[O]=[Cd]` as the compound, how does the “activity change, negative = viability loss” value read?
The value was 16.2%.

For `C[C@]12CCC(=O)C[C@@H]1CC[C@@H]1[C@@H]2CC[C@]2(C)[C@@H](O)CC[C@@H]12`, which “activity change, negative = viability loss” value is on record?
The value was -18.1%.

For `O=C/C=C/c1ccccc1`, which Potency is on record?
The Potency was “inactive”.

For `COc1ccc2c(c1OC)C(=O)OC2C1c2cc3c(cc2CCN1C)OCO3` (stereo unspecified), which “activity change, negative = viability loss” value is on record?
Its value is -26.7%.

For `ClC(Cl)(Cl)Cl`, which Potency is on record?
The Potency was “inactive”.

With `CC(C)CCON=O` as the compound, how does the “activity change, negative = viability loss” value read?
Its value is -6.8%.

With `ClC=C(Cl)Cl` as the compound, how does the “activity change, negative = viability loss” value read?
The value was 11.7%.

Which Potency does the source give for `[Cl-].[Cl-].[Hg+2]` here?
The Potency was 0.501 µM (active).

For `O=C1C=CC(=O)C=C1`, which “activity change, negative = viability loss” value is on record?
Its value is 8.67%.

Which “activity change, negative = viability loss” value does the source give for `C[C@H]1CCC[C@H](O)CCCCCc2cc(O)cc(O)c2C(=O)O1` here?
Its value is -24.9%.

For `O=[N+]([O-])c1ccccc1`, which “activity change, negative = viability loss” value is on record?
The value was 6.47%.

Which “activity change, negative = viability loss” value does the source give for `O=C1CCO1` here?
The value was 11.1%.

Which “activity change, negative = viability loss” value does the source give for `O=CC=O` here?
Its value is -12.4%.
